Test results reported in ChEMBL document CHEMBL1961873, “Compounds: GSK PKIS; Assays: Nanosyn kinase panel” (2012).

Experiments:
[1] = molecular target: T1, Ephrin type-B receptor 2 (Homo sapiens) (UniProt P29323); conditions: at 1 µM
T1 sequence (whole entry): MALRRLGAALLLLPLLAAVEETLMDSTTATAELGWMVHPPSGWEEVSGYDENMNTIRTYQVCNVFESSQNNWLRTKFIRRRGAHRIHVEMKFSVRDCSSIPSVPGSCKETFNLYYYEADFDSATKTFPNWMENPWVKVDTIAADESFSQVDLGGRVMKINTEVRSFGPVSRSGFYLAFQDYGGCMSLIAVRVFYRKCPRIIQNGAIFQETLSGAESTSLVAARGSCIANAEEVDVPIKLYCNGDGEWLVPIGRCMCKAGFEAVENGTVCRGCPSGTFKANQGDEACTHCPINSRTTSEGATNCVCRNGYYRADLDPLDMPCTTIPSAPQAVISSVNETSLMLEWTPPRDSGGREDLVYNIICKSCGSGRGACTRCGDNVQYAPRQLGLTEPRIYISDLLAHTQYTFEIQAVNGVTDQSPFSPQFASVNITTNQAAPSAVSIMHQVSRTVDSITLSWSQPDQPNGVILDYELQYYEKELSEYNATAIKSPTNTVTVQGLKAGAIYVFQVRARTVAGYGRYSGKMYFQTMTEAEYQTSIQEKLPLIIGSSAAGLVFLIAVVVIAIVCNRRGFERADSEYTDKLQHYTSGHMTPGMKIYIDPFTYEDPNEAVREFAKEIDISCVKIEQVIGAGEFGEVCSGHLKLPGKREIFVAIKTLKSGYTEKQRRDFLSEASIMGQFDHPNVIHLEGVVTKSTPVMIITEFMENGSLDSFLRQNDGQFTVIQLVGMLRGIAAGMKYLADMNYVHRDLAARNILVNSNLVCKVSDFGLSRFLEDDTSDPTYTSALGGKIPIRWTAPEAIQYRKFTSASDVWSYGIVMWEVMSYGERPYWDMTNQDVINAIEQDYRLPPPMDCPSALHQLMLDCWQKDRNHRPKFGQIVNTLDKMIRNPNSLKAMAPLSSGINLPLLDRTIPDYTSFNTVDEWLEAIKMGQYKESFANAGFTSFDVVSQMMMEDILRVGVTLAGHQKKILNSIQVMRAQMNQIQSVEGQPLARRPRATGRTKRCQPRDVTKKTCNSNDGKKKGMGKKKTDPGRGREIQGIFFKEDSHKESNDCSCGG

[2] = molecular target: T2, Ephrin type-B receptor 3 (Homo sapiens) (UniProt P54753); conditions: at 0.1 µM
T2 sequence (whole entry): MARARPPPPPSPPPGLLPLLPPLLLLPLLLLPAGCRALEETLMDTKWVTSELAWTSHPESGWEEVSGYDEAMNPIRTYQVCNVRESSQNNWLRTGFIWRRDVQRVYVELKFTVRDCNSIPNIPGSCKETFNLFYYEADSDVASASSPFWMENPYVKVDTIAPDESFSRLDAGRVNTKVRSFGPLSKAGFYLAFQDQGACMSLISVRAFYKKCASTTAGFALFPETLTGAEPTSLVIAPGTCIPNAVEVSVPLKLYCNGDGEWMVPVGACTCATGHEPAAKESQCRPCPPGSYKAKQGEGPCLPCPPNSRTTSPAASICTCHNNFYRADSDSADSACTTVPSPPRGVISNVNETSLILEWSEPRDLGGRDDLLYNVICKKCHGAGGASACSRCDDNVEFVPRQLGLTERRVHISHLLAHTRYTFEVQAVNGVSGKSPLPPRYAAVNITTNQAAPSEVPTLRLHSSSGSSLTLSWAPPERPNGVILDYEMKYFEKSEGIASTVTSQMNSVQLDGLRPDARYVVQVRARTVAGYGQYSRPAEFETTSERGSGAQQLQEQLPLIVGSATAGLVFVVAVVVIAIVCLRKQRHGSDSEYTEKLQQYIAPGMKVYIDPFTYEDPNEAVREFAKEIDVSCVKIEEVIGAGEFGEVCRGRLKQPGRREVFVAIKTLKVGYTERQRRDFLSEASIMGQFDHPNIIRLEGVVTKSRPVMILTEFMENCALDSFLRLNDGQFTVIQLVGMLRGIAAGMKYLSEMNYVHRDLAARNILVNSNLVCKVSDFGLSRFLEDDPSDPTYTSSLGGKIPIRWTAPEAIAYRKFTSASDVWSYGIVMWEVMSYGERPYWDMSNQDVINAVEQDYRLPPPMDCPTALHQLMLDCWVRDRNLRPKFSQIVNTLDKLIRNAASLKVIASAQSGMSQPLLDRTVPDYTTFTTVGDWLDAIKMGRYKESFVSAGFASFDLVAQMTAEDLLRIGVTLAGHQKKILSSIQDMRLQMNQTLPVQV

[3] = molecular target: T2, Ephrin type-B receptor 3 (Homo sapiens); conditions: at 1 µM
[4] = molecular target: T3, Ephrin type-B receptor 4 (Homo sapiens) (UniProt P54760); conditions: at 0.1 µM
T3 sequence (whole entry): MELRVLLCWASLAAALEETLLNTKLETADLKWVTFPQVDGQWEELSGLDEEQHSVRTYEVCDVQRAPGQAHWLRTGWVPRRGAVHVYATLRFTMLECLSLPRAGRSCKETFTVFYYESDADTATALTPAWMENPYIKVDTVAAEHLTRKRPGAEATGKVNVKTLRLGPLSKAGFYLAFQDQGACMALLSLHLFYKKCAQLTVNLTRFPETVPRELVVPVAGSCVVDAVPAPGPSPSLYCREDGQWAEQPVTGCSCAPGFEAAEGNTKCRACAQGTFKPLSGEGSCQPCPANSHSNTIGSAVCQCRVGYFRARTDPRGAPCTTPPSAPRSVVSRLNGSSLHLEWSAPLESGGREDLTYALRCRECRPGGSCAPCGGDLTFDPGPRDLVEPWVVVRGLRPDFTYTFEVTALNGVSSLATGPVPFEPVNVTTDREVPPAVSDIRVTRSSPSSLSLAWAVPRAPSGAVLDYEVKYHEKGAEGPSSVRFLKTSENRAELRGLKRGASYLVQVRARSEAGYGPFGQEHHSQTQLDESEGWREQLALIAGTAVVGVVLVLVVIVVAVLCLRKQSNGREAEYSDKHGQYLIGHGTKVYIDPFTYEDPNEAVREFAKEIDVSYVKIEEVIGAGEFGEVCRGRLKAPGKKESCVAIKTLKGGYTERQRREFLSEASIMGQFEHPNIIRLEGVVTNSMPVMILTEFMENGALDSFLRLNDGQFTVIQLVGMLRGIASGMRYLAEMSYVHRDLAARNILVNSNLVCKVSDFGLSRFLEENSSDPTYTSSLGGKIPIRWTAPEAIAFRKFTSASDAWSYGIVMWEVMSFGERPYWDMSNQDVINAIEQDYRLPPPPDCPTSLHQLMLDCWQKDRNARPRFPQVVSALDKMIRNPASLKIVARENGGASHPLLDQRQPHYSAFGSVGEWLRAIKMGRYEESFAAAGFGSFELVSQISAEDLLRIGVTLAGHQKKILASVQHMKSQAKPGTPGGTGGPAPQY

[5] = molecular target: T3, Ephrin type-B receptor 4 (Homo sapiens); conditions: at 1 µM
[6] = molecular target: Receptor tyrosine-protein kinase erbB-2 (Homo sapiens) (UniProt P04626); conditions: at 0.1 µM
[7] = molecular target: Receptor tyrosine-protein kinase erbB-2 (Homo sapiens) (UniProt P04626); conditions: at 1 µM
[8] = molecular target: Receptor tyrosine-protein kinase erbB-4 (Homo sapiens) (UniProt Q15303); conditions: at 1 µM
Receptor tyrosine-protein kinase erbB-4 (Homo sapiens), sequence (Q15303 whole entry): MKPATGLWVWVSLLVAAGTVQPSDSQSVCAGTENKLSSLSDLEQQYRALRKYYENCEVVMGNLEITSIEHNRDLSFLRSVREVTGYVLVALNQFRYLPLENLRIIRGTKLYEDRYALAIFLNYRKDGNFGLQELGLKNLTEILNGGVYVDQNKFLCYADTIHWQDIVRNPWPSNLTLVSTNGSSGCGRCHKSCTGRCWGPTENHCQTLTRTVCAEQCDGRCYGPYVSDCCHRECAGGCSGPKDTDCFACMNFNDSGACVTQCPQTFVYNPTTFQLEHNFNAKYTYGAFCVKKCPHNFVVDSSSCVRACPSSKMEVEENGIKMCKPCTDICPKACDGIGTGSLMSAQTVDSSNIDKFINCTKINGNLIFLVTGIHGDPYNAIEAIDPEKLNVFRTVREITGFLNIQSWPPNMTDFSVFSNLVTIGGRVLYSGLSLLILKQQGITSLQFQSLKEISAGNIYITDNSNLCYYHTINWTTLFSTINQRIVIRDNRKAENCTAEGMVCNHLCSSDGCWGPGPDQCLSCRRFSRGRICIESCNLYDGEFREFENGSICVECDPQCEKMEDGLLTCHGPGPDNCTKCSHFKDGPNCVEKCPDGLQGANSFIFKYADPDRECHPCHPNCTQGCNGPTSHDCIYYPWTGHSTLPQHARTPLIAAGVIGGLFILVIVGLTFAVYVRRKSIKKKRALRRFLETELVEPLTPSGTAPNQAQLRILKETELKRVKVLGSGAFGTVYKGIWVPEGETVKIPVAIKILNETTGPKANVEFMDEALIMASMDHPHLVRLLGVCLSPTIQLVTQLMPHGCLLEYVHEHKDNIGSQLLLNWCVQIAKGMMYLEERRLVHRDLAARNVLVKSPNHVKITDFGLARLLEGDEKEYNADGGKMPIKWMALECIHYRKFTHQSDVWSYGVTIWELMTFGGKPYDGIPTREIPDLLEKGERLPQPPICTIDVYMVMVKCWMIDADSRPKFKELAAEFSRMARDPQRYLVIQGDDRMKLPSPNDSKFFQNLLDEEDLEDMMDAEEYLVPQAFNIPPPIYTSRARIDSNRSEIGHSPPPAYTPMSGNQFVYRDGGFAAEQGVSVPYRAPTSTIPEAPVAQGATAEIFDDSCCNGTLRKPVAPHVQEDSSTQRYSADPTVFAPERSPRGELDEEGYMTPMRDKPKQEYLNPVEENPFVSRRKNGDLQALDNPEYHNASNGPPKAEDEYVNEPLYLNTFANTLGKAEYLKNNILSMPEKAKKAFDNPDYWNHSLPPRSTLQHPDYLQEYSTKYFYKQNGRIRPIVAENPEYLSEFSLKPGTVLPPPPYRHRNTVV

[9] = molecular target: Tyrosine-protein kinase Fer (Homo sapiens) (UniProt P16591); conditions: at 0.1 µM
[10] = molecular target: Tyrosine-protein kinase Fer (Homo sapiens) (UniProt P16591); conditions: at 1 µM
[11] = molecular target: Tyrosine-protein kinase Fes/Fps (Homo sapiens) (UniProt P07332); conditions: at 0.1 µM
Tyrosine-protein kinase Fes/Fps (Homo sapiens), sequence (P07332 whole entry): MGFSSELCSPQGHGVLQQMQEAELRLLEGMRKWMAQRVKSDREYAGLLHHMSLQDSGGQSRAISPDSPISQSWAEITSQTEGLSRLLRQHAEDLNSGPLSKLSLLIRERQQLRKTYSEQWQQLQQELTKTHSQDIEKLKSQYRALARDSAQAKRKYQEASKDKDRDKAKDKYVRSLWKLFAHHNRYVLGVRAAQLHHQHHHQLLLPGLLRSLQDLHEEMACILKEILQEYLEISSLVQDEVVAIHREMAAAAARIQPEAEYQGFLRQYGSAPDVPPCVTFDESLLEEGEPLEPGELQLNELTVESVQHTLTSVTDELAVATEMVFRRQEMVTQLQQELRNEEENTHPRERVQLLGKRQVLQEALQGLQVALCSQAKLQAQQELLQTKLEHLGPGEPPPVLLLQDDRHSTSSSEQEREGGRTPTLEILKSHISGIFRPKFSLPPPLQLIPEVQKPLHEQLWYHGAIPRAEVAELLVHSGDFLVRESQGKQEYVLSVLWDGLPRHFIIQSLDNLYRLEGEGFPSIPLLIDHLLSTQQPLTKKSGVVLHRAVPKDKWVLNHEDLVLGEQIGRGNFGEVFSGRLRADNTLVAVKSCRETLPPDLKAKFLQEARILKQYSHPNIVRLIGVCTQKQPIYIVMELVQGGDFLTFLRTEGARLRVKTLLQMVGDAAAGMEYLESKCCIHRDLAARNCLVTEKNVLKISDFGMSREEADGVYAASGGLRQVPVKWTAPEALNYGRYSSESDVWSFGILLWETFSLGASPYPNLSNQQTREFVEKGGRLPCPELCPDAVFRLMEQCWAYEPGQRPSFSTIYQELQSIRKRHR

[12] = molecular target: Tyrosine-protein kinase Fes/Fps (Homo sapiens) (UniProt P07332); conditions: at 1 µM
[13] = molecular target: Fibroblast growth factor receptor 1 (Homo sapiens) (UniProt P11362); conditions: at 0.1 µM
Fibroblast growth factor receptor 1 (Homo sapiens), sequence (P11362 22-822 limits assumed): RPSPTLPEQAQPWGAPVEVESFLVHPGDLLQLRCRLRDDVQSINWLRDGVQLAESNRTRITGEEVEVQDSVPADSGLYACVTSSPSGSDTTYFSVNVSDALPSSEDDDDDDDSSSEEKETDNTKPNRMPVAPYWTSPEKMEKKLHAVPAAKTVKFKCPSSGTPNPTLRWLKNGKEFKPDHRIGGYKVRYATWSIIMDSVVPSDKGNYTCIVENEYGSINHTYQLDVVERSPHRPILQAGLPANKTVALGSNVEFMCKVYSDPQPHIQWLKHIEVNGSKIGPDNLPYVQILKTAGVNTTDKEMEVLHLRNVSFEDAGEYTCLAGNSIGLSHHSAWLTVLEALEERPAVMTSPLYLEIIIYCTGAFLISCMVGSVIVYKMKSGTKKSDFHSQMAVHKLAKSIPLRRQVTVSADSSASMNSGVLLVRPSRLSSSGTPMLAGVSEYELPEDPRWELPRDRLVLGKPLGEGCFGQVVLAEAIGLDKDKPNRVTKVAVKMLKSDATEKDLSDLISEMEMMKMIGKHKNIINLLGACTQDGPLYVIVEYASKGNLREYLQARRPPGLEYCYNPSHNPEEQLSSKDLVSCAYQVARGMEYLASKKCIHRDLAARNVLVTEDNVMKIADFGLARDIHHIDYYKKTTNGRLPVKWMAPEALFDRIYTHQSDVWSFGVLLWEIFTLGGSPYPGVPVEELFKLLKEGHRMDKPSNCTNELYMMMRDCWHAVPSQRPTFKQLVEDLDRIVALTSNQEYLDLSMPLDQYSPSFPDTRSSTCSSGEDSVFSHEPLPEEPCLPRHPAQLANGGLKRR

[14] = molecular target: Fibroblast growth factor receptor 1 (Homo sapiens) (UniProt P11362); conditions: at 1 µM
[15] = molecular target: Fibroblast growth factor receptor 2 (Homo sapiens) (UniProt P21802); conditions: at 0.1 µM
Fibroblast growth factor receptor 2 (Homo sapiens), sequence (P21802 22-821 limits assumed): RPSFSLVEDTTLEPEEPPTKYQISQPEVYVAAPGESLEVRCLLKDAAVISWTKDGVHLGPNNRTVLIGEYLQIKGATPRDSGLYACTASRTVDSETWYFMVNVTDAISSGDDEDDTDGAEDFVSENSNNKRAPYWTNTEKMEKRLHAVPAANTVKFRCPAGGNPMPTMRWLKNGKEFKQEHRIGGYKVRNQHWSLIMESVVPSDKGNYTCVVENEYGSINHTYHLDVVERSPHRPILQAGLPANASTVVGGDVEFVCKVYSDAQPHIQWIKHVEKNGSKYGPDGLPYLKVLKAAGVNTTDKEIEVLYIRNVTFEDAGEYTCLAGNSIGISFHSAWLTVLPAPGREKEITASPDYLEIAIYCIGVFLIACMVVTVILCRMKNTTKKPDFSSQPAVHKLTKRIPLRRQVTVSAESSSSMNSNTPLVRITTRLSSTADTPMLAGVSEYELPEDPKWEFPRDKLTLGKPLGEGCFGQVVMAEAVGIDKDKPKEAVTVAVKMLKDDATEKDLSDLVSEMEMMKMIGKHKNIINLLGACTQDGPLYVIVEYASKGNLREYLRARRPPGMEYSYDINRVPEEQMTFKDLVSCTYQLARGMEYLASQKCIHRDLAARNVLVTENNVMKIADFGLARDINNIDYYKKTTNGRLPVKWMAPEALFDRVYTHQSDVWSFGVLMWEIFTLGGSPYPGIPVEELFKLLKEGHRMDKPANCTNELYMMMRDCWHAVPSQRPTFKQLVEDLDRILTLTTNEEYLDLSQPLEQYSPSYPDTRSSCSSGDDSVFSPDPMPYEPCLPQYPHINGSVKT

[16] = molecular target: Fibroblast growth factor receptor 2 (Homo sapiens) (UniProt P21802); conditions: at 1 µM
[17] = molecular target: Fibroblast growth factor receptor 3 (Homo sapiens) (UniProt P22607); conditions: at 0.1 µM
[18] = molecular target: Fibroblast growth factor receptor 3 (Homo sapiens) (UniProt P22607); conditions: at 1 µM
[19] = molecular target: Fibroblast growth factor receptor 4 (Homo sapiens) (UniProt P22455); conditions: at 0.1 µM;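 further: values are mean percent inhibition of FGFR4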
Fibroblast growth factor receptor 4 (Homo sapiens), sequence (P22455 22-802 limits assumed): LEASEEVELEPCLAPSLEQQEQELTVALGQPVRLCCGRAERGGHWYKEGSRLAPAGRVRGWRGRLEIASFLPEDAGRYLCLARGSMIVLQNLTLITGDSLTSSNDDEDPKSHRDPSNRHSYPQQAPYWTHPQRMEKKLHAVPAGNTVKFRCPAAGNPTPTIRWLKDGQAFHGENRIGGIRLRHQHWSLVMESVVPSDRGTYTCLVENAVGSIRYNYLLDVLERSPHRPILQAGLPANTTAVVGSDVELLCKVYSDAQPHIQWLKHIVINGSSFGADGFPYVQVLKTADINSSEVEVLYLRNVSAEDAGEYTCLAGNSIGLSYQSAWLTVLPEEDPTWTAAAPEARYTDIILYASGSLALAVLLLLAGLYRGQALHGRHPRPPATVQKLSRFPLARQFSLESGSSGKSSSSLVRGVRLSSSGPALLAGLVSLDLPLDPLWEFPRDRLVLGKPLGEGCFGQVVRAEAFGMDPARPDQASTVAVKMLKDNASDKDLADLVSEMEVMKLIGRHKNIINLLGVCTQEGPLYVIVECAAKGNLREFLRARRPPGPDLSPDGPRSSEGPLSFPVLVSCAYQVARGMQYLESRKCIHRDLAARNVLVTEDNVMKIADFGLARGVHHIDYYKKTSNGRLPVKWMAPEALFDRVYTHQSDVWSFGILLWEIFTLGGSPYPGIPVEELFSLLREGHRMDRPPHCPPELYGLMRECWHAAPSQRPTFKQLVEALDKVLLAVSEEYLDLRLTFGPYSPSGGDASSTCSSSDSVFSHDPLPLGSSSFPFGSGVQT

[20] = molecular target: Receptor tyrosine-protein kinase erbB-4 (Homo sapiens) (UniProt Q15303); conditions: at 0.1 µM

`Nc1nc(-c2cccc(Cl)c2)c(-c2ccc3ncccc3n2)s1` was tested, and the inhibition [1] was 15.5%, the inhibition [2] was 5.95% and the inhibition [3] was 5.53%. For the same compound, the inhibition [4] was 2.58%, the inhibition [5] was 3.57% and the inhibition [6] was 2.61%. For the same compound, the inhibition [7] was 5.7%, the inhibition [8] was 28.1% and the inhibition [9] was 4.91%. The inhibition [10] was 3.32%, the inhibition [11] was 3.08% and the inhibition [12] was 4.47%. It also gave an inhibition [13] of 3.71%, an inhibition [14] of 7.27% and an inhibition [15] of 5.51%. The inhibition [16] was 7.42%, the inhibition [17] was 4.38% and the inhibition [18] was 8.26%. For the same compound, the inhibition [19] was -1.18%.
Work on `CCn1c(-c2nonc2N)nc2c(C#CC(C)(C)O)nc(OC[C@H](N)c3ccccc3)cc21` yielded an inhibition [1] of 0.23%, an inhibition [2] of 0.72% and an inhibition [3] of 1.06%. It also gave an inhibition [4] of 1.68%, an inhibition [5] of 1.24% and an inhibition [6] of 0.79%. For the same compound, the inhibition [7] was 3.43%, the inhibition [20] was 6.48% and the inhibition [8] was 28.9%. It also gave an inhibition [9] of 2.98%, an inhibition [10] of 7.41% and an inhibition [11] of 4.38%. For the same compound, the inhibition [12] was 7.88%, the inhibition [13] was 4.14% and the inhibition [14] was 2.91%. It also gave an inhibition [15] of 4.95%, an inhibition [16] of 4.18% and an inhibition [17] of 9.04%. The inhibition [18] was 3.32% and the inhibition [19] was 3.89%.
With `Nc1nc(-c2ccc(F)cc2)c(-c2ccc3ncccc3n2)s1` the inhibition [1] was 15.2%, the inhibition [2] was 5.51% and the inhibition [3] was 5.14%. For the same compound, the inhibition [4] was 1.8%, the inhibition [5] was 5.58% and the inhibition [6] was 4.65%. For the same compound, the inhibition [7] was 6.61%, the inhibition [20] was 16.8% and the inhibition [8] was 48.5%. It also gave an inhibition [9] of 2.2%, an inhibition [10] of 11.1% and an inhibition [11] of 3.07%. For the same compound, the inhibition [12] was 4.26%, the inhibition [13] was 4.21% and the inhibition [14] was 4.14%. The inhibition [15] was 4.62%, the inhibition [16] was 11.8% and the inhibition [17] was 8.15%. For the same compound, the inhibition [18] was 11.4% and the inhibition [19] was 1.96%.
`COC(=O)Nc1nc2ccc(S(=O)(=O)c3ccc(NC(=O)Nc4cc(C(F)(F)F)ccc4F)cc3)cc2[nH]1` showed an inhibition [1] of 14.7%, an inhibition [2] of 5.22% and an inhibition [3] of 0.8%. It also gave an inhibition [4] of 2.15%, an inhibition [5] of 3.46% and an inhibition [6] of 0.46%. For the same compound, the inhibition [7] was -2.51%, the inhibition [20] was 9.54% and the inhibition [8] was 12.2%. It also gave an inhibition [9] of 3.79%, an inhibition [10] of 2.04% and an inhibition [11] of 2.47%. The inhibition [12] was 2.5%, the inhibition [13] was 3.55% and the inhibition [14] was 2.11%. The inhibition [15] was 2.63%, the inhibition [16] was 7.81% and the inhibition [17] was 4.85%. The inhibition [18] was 4.38% and the inhibition [19] was -1.95%.
With `Cc1cccc(Nc2ncc(-c3ccccc3)o2)c1` the inhibition [1] was 2.78%, the inhibition [2] was 1.56% and the inhibition [3] was 2.29%. It also gave an inhibition [4] of 2.8%, an inhibition [5] of 3.6% and an inhibition [6] of 2.48%. For the same compound, the inhibition [7] was 2.62%, the inhibition [20] was 3.46% and the inhibition [8] was 8.57%. The inhibition [9] was 3.24%, the inhibition [10] was 7.96% and the inhibition [11] was 1.97%. For the same compound, the inhibition [12] was 3.44%, the inhibition [13] was 5.23% and the inhibition [14] was 3.22%. For the same compound, the inhibition [15] was 6.15%, the inhibition [16] was 6.52% and the inhibition [17] was 6.68%. The inhibition [18] was 4.17% and the inhibition [19] was 2.94%.
With `CNC(=O)c1cc(-c2ccc(F)cc2)cc(-c2ccc(S(=O)(=O)N3CCCC3)cc2)c1N` the inhibition [1] was 5.41%, the inhibition [2] was 0.26% and the inhibition [3] was 3.7%. The inhibition [4] was 1.99%, the inhibition [5] was 2.03% and the inhibition [6] was 2.24%. It also gave an inhibition [7] of 7.8%, an inhibition [20] of 5.77% and an inhibition [8] of 10.4%. It also gave an inhibition [9] of 2.99%, an inhibition [10] of 2.21% and an inhibition [11] of 2.25%. For the same compound, the inhibition [12] was 1.64%, the inhibition [13] was 3.72% and the inhibition [14] was 5.1%. For the same compound, the inhibition [15] was 9.77%, the inhibition [16] was 5.71% and the inhibition [17] was 4.56%. The inhibition [18] was 3.99% and the inhibition [19] was 2.78%.
Compound `COc1cc(/C=N/Nc2ncnc3[nH]ncc23)ccc1O` has an inhibition [1] of 38.7%, an inhibition [2] of 3.99% and an inhibition [3] of 5.19%. For the same compound, the inhibition [4] was 5.34%, the inhibition [5] was 20.9% and the inhibition [6] was 2.03%. For the same compound, the inhibition [7] was 4.08%, the inhibition [20] was 13.4% and the inhibition [8] was 21.1%. For the same compound, the inhibition [9] was 3.03%, the inhibition [10] was 14.3% and the inhibition [11] was 2.22%. For the same compound, the inhibition [12] was 7.19%, the inhibition [13] was 1.55% and the inhibition [14] was 7.94%. It also gave an inhibition [15] of 4.76%, an inhibition [16] of 16.9% and an inhibition [17] of 5.91%. The inhibition [18] was 19% and the inhibition [19] was -1.95%.
